Experimental findings from PubChem BioAssay (Tox21) are described below.

Molecules are shown by their SMILES. Inconclusive results are not listed. The source holds several records for some structures; these can differ, active in one and inactive in another. Active and inactive are the calls of the source. Calls follow the shape of the dose curve; as a rule, active = well fitted inhibition curve with a large enough effect in the repeat runs; inconclusive = weak or mixed curves, or effect the other way; inactive = no such curve, though single readings can be large or run the other way.
% is scaled to controls: 0 for no effect and ±100 for the full control effect; potency is read from the fitted curve at half-maximal effect.

Nuclear receptor subfamily 1 group I member 3 (Homo sapiens), sequence (Q14994 whole entry, looked up): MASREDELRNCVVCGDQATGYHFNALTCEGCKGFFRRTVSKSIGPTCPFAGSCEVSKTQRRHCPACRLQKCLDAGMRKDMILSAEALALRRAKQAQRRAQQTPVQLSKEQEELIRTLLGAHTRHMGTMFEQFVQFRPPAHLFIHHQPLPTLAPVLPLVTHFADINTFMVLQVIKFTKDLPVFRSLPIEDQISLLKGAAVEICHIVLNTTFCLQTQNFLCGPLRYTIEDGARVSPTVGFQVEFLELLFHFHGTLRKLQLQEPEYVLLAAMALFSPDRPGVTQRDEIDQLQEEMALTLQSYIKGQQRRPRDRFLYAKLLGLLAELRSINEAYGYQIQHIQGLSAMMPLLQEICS

This experiment deals with Nuclear receptor subfamily 1 group I member 3 (Homo sapiens) (UniProt Q14994). The experiment can be described thus: qHTS assay to identify small molecule antagonists of the constitutive androstane receptor (CAR) signaling pathway (AID 1224838).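 Also: HepG2 cells stably expressing hCAR with CYP2B6 luciferase reporter stimulated by CITCO; nearly all actives have a fitted effect of over 40% in size.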 To be noted: HepG2-CYP2B6-hCAR luciferase, CITCO-stimulated, 24 h; series mostly up to 92.4 µM; activity, negative = inhibition: at the top concentration. From the text:
U.S. Tox21 Program National Center for Advancing Translational Sciences [NCATS] NIH Chemical Genomics Center [NCGC] U.S. Environmental Protection Agency [EPA] National Institutes of Environmental Health Sciences [NIEHS] National Toxicology Program [NTP] U.S. Food and Drug Administration [FDA] Tox21 Assay Overview: The constitutive androstane receptor (CAR) is a nuclear receptor which regulates multiple drug metabolizing enzymes (DMEs) and transporters. Activating CAR will generally increase the transcription and subsequent translation of CYP2B6 and CYP3A4. These two DMEs represent about 50% of the drug metabolizing potential in the body. When CAR is deactivated, the metabolizing potential in the body will decrease, subsequently increasing the toxicity in the body or lowering the therapeutic potential of a pro-drug. Recently, there have also been studies performed indicating CARs role in energy metabolism and cancer therapy. Therefore, inhibiting CARs activity could have a potential effect on diabetes and cancer. Identifying environmental toxins and compounds which modulate CAR, through the use of the Tox21 10K compound collection, will be an important step in determining the toxicity and potential therapeutic effects these factors will have on the human body.
Tox21 Assay Protocol Summary: A double-stable (hCAR and CYP2B6-2.2kb) transfected cell line, derived from human hepatoma (HepG2) cells, was utilized for the duration of the quantitative high-throughput screens. The HepG2-CYP2B6-hCAR cells suspended in DMEM culture medium supplemented with 10% FBS, 5 ug/mL blasticidin, 0.5 mg/mL geneticin, 100 U/mL penicillin and 100 ug/mL streptomycin were dispensed at 2500 cells/4 uL/well in 1536-well white solid bottom plates using a Multidrop Combi. After the assay plates were incubated at 37 C/5% CO2 for 4 hrs, 23 nL of compounds at 15 concentrations (from 5-48 columns) or positive control (from 1 to 4 columns) were transferred to the assay plates using a Pintool station. One uL of CITCO, was added using a Flying Reagent Dispenser to generate a final concentration of 50 nM CITCO inside each well. After a 24 hr incubation period at 37 C/5% CO2, four uL of ONE-Glo reagent was added into the assay plates using a Flying Reagent Dispenser. After a 30 min incubation period at room temperature, the luminescence intensity in the assay plates was measured using a ViewLux plate reader.
(In general: In qHTS, concentration-response curves come from the screen itself.)
As for `CCCC[P+](C)(CCCC)CCCC`, the “activity, negative = inhibition” value is 11.9% (inactive).
In the case of `Oc1ccccc1O`, the Potency entry is “inactive”.
As to `CCC(C)n1ncn(-c2ccc(N3CCN(c4ccc(OC[C@H]5CO[C@](Cn6cncn6)(c6ccc(Cl)cc6Cl)O5)cc4)CC3)cc2)c1=O` (stereo not given in full), the “activity, negative = inhibition” value was 1.48% [at 42.5 µM] (inactive).
Same read-out and setting: as for `COC(C)=O`, the figure is -9.03% (inactive).
For `O=C(/C=C/c1ccccc1)OC/C=C/c1ccccc1`, the “activity, negative = inhibition” value is 158% (inactive).
The same measure, in the same setting: as for `COc1ccc2c(c1)c(CC(=O)OC/C=C(\C)CC/C=C(\C)CCC=C(C)C)c(C)n2C(=O)c1ccc(Cl)cc1`, the figure is 6.88% [at 42.5 µM] (inactive).
Still for that read-out and setting: as for `C=CC(=O)OCCOC(=O)C=C`, the figure is -7.19% (inactive); as for `Cc1cc(-n2nc3ccc(Cl)cc3n2)c(O)c(C(C)(C)C)c1`, 32.7% [at 42.5 µM] (inactive).
With `CC/C=C\CCCCCO`, the “activity, negative = inhibition” value was -4.9% (inactive).
Same read-out and setting: as for `CCCCCCCCCCOC(=O)c1ccccc1C(=O)OCCCCCCCC`, the figure is 0.829% (inactive); as for `C#C[C@]1(O)CC[C@H]2[C@@H]3[C@H](C)CC4=C(CCC(=O)C4)[C@H]3CC[C@@]21C`, -13.7% [at 42.5 µM] (inactive); as for `O=S(=O)(O)c1ccccc1/C=C/c1ccc(-c2ccc(/C=C/c3ccccc3S(=O)(=O)O)cc2)cc1`, 2.21% (inactive).
As to `OCC(F)(F)F`, the “activity, negative = inhibition” value was -38.9% (inactive).
Take `Fc1ccc(C(c2ccc(F)cc2)N2CCNCC2)cc1`: the “activity, negative = inhibition” value was -14.5% [at 42.5 µM] (inactive).
Still for that read-out and setting: as for `O=C1CCc2ccc(OCCCCN3CCN(c4cccc(Cl)c4Cl)CC3)cc2N1`, the figure is 32.8% [at 42.5 µM] (inactive); as for `CCCCCCCCCCC[C@@H](C[C@@H]1OC(=O)[C@H]1CCCCCC)OC(=O)[C@H](CC(C)C)NC=O`, -3.39% [at 42.5 µM] (inactive).
The same measure, in the same setting: as for `Cc1nc(-c2ccc(Cl)cc2)oc1COC(C)(C)C(=O)O`, the figure is 12.5% [at 42.5 µM] (inactive).
Consider `CCN(CC)c1ccc2c(-c3ccc(S(=O)(=O)O)cc3S(=O)(=O)[O-])c3ccc(=[N+](CC)CC)cc-3oc2c1`, for which the Potency is 28.2 µM (active).
Still for that read-out and setting: as for `O=C(O)c1cc(O)c2ccccc2c1O`, the figure is 38.6 µM (active).
Turning to `OC/C=C/CO`, the “activity, negative = inhibition” value is 3.84% (inactive).
On the same count and under the same terms, as for `O=C(O)c1cc(N=Nc2ccc([N+](=O)[O-])cc2)ccc1O`, the figure is 132% (inactive); as for `C[Si](Cl)(c1ccccc1)c1ccccc1`, 25.1% (inactive); as for `CCCc1ccc(OCC(=O)N2CCN(C(=O)COc3ccc(CCC)cc3OC)CC2)c(OC)c1`, 283% [at 42.5 µM] (inactive).
The same measure, in the same setting: as for `CC(C)Cn1cnc2c(N)nc3ccccc3c21`, the figure is 27.4% [at 19 µM] (inactive).
Regarding `COc1cc(C)ccc1O`, the “activity, negative = inhibition” value is -5.58% (inactive).
The same measure, in the same setting: as for `NC(=S)NC(N)=S`, the figure is -7.73% (inactive); as for `CC(C)(C)CC(C)(C)c1ccc(Nc2ccc(C(C)(C)CC(C)(C)C)cc2)cc1`, 33.1% [at 8.39 µM] (inactive).
On the same count and under the same terms, as for `O=c1c(O)c(-c2ccc(O)cc2O)oc2cc(O)cc(O)c12`, the figure is 71.4% (inactive).
On the same count and under the same terms, as for `CCOC(=O)NNc1ccc(N(CC)CC(C)O)nn1` (stereo not given), the figure is 11.9% [at 42.5 µM] (inactive); as for `OCCN1CCN(CCCN2c3ccccc3Sc3ccc(C(F)(F)F)cc32)CC1`, -8.51% [at 42.5 µM] (inactive).
For the compound `CC(C)(C)c1ccc(C(O)CCCN2CCC(C(O)(c3ccccc3)c3ccccc3)CC2)cc1` (stereo not given), the Potency is 26.6 µM (active).
On to `CCCCN(CCCC)CC(O)c1cc(Cl)cc2c1-c1ccc(Cl)cc1/C2=C/c1ccc(Cl)cc1` (stereo not given), for which the “activity, negative = inhibition” value was 190% [at 42.5 µM] (inactive).
Turning to `CCCCCCCCCCCCCC[N+](C)(C)C`, the Potency is 59.1 µM (active) and inactive.
As to `OC[C@@H](O)[C@@H](O)CO`, the “activity, negative = inhibition” value was 12.1% (inactive).
As for `O=C(O)CN(CCN(CC(=O)O)CC(=O)O)CC(=O)O`, the Potency is 1.94 µM (active).
In the case of `O=C(c1ccc(O)c(O)c1)c1ccc(O)cc1O`, the “activity, negative = inhibition” value is -1.76% (inactive).
Take `Nc1nc(N)nc(-c2cc(Cl)ccc2Cl)n1`: the “activity, negative = inhibition” value was 1.26% [at 42.5 µM] (inactive).
On the same count and under the same terms, as for `CCCCCCCCCCCCOC(=O)c1ccc(O)cc1`, the figure is -1.58% (inactive); as for `Nc1ccc(NCCO)c([N+](=O)[O-])c1`, -8.51% (inactive); as for `CC[N+](CC)(CC)CCOc1ccc(/C=C/c2ccccc2)cc1`, -1.6% [at 42.5 µM] (inactive).
